From PubChem BioAssay AID1903 (Southern Research Specialized Biocontainment Screening …, 2009)
Several values for one entry are separate records, joined by “and”; a condition that tells them apart may be missing. Identical values can stand only once. Among all 310,000 compounds or so, about 1,200 (0.39%) were called active. How the calls were made is not given here. Only a sample is shown. Results with a measured potency or affinity are listed apart.

What follows are compounds tested against Large T antigen (Simian virus 40) (UniProt P03070) (assay: TAg ATPase/helicase activity blockers – biochemical (AID 1903)). Details: SV40 large T antigen ATPase/helicase inhibition assay; at 20 µM; active compounds read high.
Chain of Large T antigen (Simian virus 40) (P03070 whole entry, looked up): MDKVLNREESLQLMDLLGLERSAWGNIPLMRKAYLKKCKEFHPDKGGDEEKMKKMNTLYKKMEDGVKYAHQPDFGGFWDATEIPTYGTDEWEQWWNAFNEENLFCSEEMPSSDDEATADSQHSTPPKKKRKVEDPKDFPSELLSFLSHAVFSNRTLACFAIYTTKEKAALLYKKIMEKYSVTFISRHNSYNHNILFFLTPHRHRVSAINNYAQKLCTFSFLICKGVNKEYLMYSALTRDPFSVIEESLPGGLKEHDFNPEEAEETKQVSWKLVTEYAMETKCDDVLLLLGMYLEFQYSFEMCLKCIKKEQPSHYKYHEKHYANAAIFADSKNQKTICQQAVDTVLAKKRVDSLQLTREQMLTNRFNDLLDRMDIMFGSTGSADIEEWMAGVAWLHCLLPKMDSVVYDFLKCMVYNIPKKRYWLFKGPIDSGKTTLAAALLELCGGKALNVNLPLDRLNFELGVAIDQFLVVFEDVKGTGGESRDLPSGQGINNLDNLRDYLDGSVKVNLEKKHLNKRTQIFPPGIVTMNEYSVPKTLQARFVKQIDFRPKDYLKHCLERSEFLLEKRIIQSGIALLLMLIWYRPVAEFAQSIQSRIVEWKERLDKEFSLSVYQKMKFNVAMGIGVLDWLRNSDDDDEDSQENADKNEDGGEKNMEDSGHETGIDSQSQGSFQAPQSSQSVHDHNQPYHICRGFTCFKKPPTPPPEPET

inhibition, inactive:
Oc1cc(O)c2c(c1)O[C@H](c1ccc(O)c(O)c1)[C@H](O)C2 37.1%
O=C(O[C@@H]1Cc2c(O)cc(O)cc2O[C@@H]1c1cc(O)c(O)c(O)c1)c1cc(O)c(O)c(O)c1 -0.22%
O=C1c2c(O)cc(O)cc2O[C@H](c2ccc(O)c(O)c2)[C@@H]1O 5.87%
O=C1c2c(O)cc(O)cc2O[C@H](c2ccc(O)c(O)c2)[C@H]1O 7.35%
COc1cc(C(=S)N2CCOCC2)cc(OC)c1OS(=O)(=O)c1ccc(C)cc1 3.46%
Cc1csc(Sc2ccc([N+](=O)[O-])cc2C(=O)OCC(=O)NC2CCCC(C)C2C)n1 (centres undefined) 16.8%
CC(C)C(=O)NNC(=O)c1csc(CS(=O)(=O)c2ccc(Cl)cc2)n1 9.42%
Cc1cnc(C(=O)NC2CCSc3ccccc32)cn1 (centres undefined) 9.84%
CC(C)[C@@H]1CC[C@@H](C)c2c(-c3ccccc3)n[nH]c21 -1.85%
COc1ccc2c(c1O)-c1ccccc1CCN(C)C2 20.8%
COc1cc2c(cc1OC)C(Cc1ccc(O)cc1)N(C)CC2 (centres undefined) 2.71%
CN1CCc2cccc3c2[C@@H]1Cc1ccc(O)c(O)c1-3 39.9%
CN1CCC(=C2c3ccccc3C(O)c3ccccc32)CC1 (centres undefined) 5.26%
COc1c(O)ccc2c1CN1CCc3cc4c(cc3C1C2)OCO4 (centres undefined) 58.7%
CN1CCc2cc3c(c4c2[C@H]1[C@H](O)c1ccccc1-4)OCO3 14.8%
CCC(C)NCCC(=O)Nc1ccc(Cl)c(S(=O)(=O)Nc2ccc(Cl)cc2)c1 (centres undefined) 7.37%
O=C(Nc1cccc(-c2nn[nH]n2)c1)c1ccc(Cl)s1 8.59%
Cc1cc(C(=O)Nc2cccc(C(=O)O)c2)c(C)o1 4.39%
CC(C)(C)c1cc(N)n(-c2ccc(C(=O)O)cc2)n1 11.4%
CCC(=O)N/N=C(\C)CC(=O)Nc1ccc2ccccc2c1 11.7%
C/C(CC(=O)Nc1ccccn1)=N\NC(=O)c1ccc2ccccc2c1 -45.2%
C/C(CC(=O)Nc1ccc(N(C)C)cc1)=N\NC(=O)c1ccccn1 28.2%
C/C(CC(=O)Nc1ccc(N(C)C)cc1)=N\NC(=O)c1ccc(C(C)(C)C)cc1 9.71%
C/C(CC(=O)Nc1ccc(N(C)C)cc1)=N\NC(=O)c1ccc(F)cc1 29.8%
COc1ccc(NC(=O)C/C(C)=N/NC(=O)c2cnccn2)cc1 -3.03%
Cc1ccc(N(Cc2ccc(C(=O)Nc3c(C)n(C)n(-c4ccccc4)c3=O)cc2)S(C)(=O)=O)cc1C 9.36%
O=C1[C@@H]2Cc3c([nH]c4ccccc34)C(c3ccccc3)N2C(=O)CN1CCO (some centres undefined) 9.64%
CCC(C)NC(=O)CCc1nnc2ccc(N3CCC(C)CC3)nn12 (centres undefined) 6.91%
O=S(=O)(O)c1cccc(N=Nc2c(O)ccc3ccccc23)c1 7.77%
Nc1cc(S(=O)(=O)O)cc([N+](=O)[O-])c1O 23%
Oc1ccc(Cl)cc1N=Nc1ccccc1 8.08%
Cc1ccc(N=Nc2ccc(N)cc2C)c(S(N)(=O)=O)c1 10.1%
C#CCOCCOCCOCCNc1nc(N2CCN(C(=O)C([C@@H](C)CC)n3cc(C(N)Cc4ccc(O)cc4)nn3)CC2)nc(N2CCN(C(=O)[C@H](CCC(=O)O)n3cc(C(N)Cc4ccc(O)cc4)nn3)CC2)n1 (some centres undefined) 18.6%
CN(CC(=O)Nc1ccc(Cl)cc1)CC(=O)Nc1ccc(F)c(F)c1F -109%
O=C(NCc1ccccn1)C1CCCN(S(=O)(=O)c2cccc3nsnc23)C1 (centres undefined) 9.56%
O=C(c1ccc(Oc2ccc(C(F)(F)F)cc2[N+](=O)[O-])cc1)N1CCOCC1 1.7%
O=C(Nc1cccc(Br)c1)c1ccc(CN2CCc3ccccc3C2)cc1 6.55%
Nc1nc(Nc2ccccc2)nc(N2CCOCC2)c1[N+](=O)[O-] 0.42%
CCOC(=O)c1cc(CC)sc1N 14.6%
Nc1sc(-c2ccccc2)cc1C(=O)O 4.81%
CCOC(=O)c1cc(-c2ccccc2)sc1N 6.85%
COC(=O)c1cc(-c2ccccc2)sc1N 11.1%
CC(OC(=O)c1oc2ccccc2c1CSC1CCCCC1)C(=O)NC(N)=O (centres undefined) 6.96%
Cc1[nH]c2ccc(C(=O)NCCCN3CCN(C)CC3)cc2c1C 15.6%
O=C(/C=C/c1ccccc1)N1CCN(c2ccc([N+](=O)[O-])c(N3CCOCC3)c2)CC1 9.06%
CC(=O)N1CCN(c2ccc(NCc3ccc(C)cc3)cc2)CC1 14.1%
CC(=O)N1CCN(c2ccc(NCc3ccccc3)cc2)CC1 8.55%
CCc1ccc(CNc2ccc(N3CCN(C(C)=O)CC3)cc2)cc1 9.55%
Cc1ccc(CNc2ccc(N3CCOCC3)cc2)s1 14.2%
COc1ccc(CNC(=O)CCCn2nc(C)c3c(C)n(-c4ccccc4)nc3c2=O)cc1 12.9%
CCOc1ccccc1-c1noc(CCC(=O)Nc2cccnc2)n1 10.5%
COc1ccc(-c2c(-c3ccc(OCC(=O)NN)cc3O)n[nH]c2C)cc1OC 5.82%
C=C(C)COc1ccc(-c2n[nH]c(C)c2-c2ccc(OC)c(OC)c2)c(O)c1 13.9%
N#C[C@H]1C2OC2c2ccccc2N1C(=O)c1ccccc1 (some centres undefined) 3.71%
O=c1cc(CO)oc(CN2CCN(c3ccccc3)CC2)c1O 3.29%
COc1ccc(Cl)cc1NC(=S)Nc1cccnc1 5.19%
CC(=O)O[C@]1(C(C)=O)CC[C@H]2[C@@H]3C=C(C)C4=CC(=O)CC[C@]4(C)[C@H]3CC[C@@]21C 24.3% and 8.14%
CC(=O)O[C@]1(C(C)=O)CC[C@H]2[C@@H]3C[C@H](C)C4=CC(=O)CC[C@]4(C)[C@H]3CC[C@@]21C 21.1% and 1.31%
CC(=O)O[C@]1(C(C)=O)CCC2C3C=C(C)C4=CC(=O)CC[C@]4(C)C3CC[C@@]21C (some centres undefined) 6.68%
